Results on 35 compounds are retold here after PubChem BioAssay (NCATS).

The structures appear in SMILES notation. “And” between values parts separate entries of the source, which are not always exact repeats. Identical values can stand only once. Inconclusive results are not listed. The source made the active and inactive calls. Unless noted, the call rests on the fitted dose curve; in most records, active means well fitted curve in the direction sought with a large enough effect; inconclusive means small, poorly fitted or top-dose-only effect, or another doubt; inactive means no such curve, though single readings can be large or run the other way.

The first experiment can be described thus: qHTS Assay for Identifying Gametocytocidal Compounds (AID 743244). Further: potency means the concentration at half of the fitted maximal effect.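 On max response: on the % scale 0 is the no-effect control and ±100 the full control effect; actives lower the fluorescent signal which means gametocytes are killed.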 The settings on record: P. falciparum 3D7 stage III-V gametocytes, alamarBlue, 72 h; max response: stronger effect = lower value. The gist of the method: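 Viability read-out was resazurin reduction (alamarBlue, 24 h) measured at Ex 525/Em 598 nm. Beforehand, late-stage (III-V) 3D7 P. falciparum gametocytes at 20,000 cells/well were incubated with compound 72 h at 37C under 5% CO2.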
On to `COC(c1ccccc1)(c1ccccc1)[C@H](Oc1nc(C)cc(C)n1)C(=O)O`, for which the max response was 8.54% (inactive).

For `CCn1cc(C(=O)O)c(=O)c2cc(F)c(N3CCNCC3)cc21`, the max response was 1.43% (inactive) and -0.58% (inactive).

In the case of `NC1(c2ccc(-c3nc4ccn5c(=O)[nH]nc5c4cc3-c3ccccc3)cc2)CCC1`, the Potency is 11.8 µM (active). `COc1cc2c(Nc3ccc(Br)cc3F)ncnc2cc1OCC1CCN(C)CC1`: the Potency was 9.35 µM (active) and 5.62 µM (active). `CC1(C)[C@H](C(=O)O)N2C(=O)C[C@H]2S1(=O)=O`: the max response is 0.138% (inactive). Still for that read-out and setting: then `C#CCN[C@@H]1CCc2ccccc21`, with -0.979% (inactive). Same read-out and setting: to `CC(C)OC(=O)OCOP(=O)(CO[C@H](C)Cn1cnc2c(N)ncnc21)OCOC(=O)OC(C)C` belongs 5.62% (inactive) and 30.5% (inactive). As for `Cc1cccc(Nc2ccncc2S(=O)(=O)NC(=O)NC(C)C)c1`, the max response was -10.6% (inactive). For the compound `CC(C)C[C@H](NC(=O)[C@H](CCc1ccccc1)NC(=O)CN1CCOCC1)C(=O)N[C@@H](Cc1ccccc1)C(=O)N[C@@H](CC(C)C)C(=O)[C@@]1(C)CO1`, the Potency was 0.0118 µM (active). For `O=C(O)c1cn(C2CC2)c2cc(N3CCNCC3)c(F)cc2c1=O`, the max response was 4.49% (inactive).

As to `CCC(C)(C)c1ccc(CC(C)CN2C[C@@H](C)O[C@@H](C)C2)cc1` (some centres undefined), the max response was 21.2% (inactive). Regarding `O=S(=O)(c1cccc2cnccc12)N1CCCNCC1`, the max response was -7.26% (inactive). With `CC(C)OC(=O)C(C(=O)OC(C)C)=C1SC=CS1`, the max response is 13.6% (inactive). As to `CC1=CC(=O)c2ccccc2C1=O`, the Potency was 12.6 µM (active). Regarding `Nc1nc(=S)c2[nH]cnc2[nH]1`, the max response was 3.77% (inactive) and 7.36% (inactive).

On to `O=NN(CCCl)C(=O)NC1CCCCC1`, for which the max response is -7.36% (inactive).

With `COC(=O)Nc1nc2ccc(Sc3ccccc3)cc2[nH]1`, the max response is 2.65% (inactive). As for `N[C@@H](C(=O)N[C@@H]1C(=O)N2C(C(=O)O)=C(Cl)CS[C@H]12)c1ccccc1`, the max response was 19.9% (inactive). In the case of `COc1ncnc(NS(=O)(=O)c2ccc(N)cc2)c1OC`, the max response was -8.03% (inactive).

In the case of `CN(C)CCc1c[nH]c2ccc(CS(=O)(=O)N3CCCC3)cc12`, the max response is 1.18% (inactive). `CNS(=O)(=O)CCc1ccc2[nH]cc(C3CCN(C)CC3)c2c1`: the max response was 4.41% (inactive). With `CN1CCN(c2c(F)cc3c(=O)c(C(=O)O)cn4c3c2OCN4C)CC1`, the max response was 0.61% (inactive). With `O=c1cc(O)c(Cl)c[nH]1`, the max response is 10.3% (inactive). On to `CCCN[C@H]1CCc2nc(N)sc2C1`, for which the max response was -5.22% (inactive).

For the compound `CC(C)Cn1cnc2c(N)nc3ccccc3c21`, the max response is -6.2% (inactive). `CCC(=O)O[C@]1(C(=O)CCl)[C@@H](C)C[C@H]2[C@@H]3CCC4=CC(=O)C=C[C@]4(C)[C@@]3(F)[C@@H](O)C[C@@]21C`: the max response was 4.44% (inactive).

Take `C1CCC(C(CC2CCCCN2)C2CCCCC2)CC1` (centres undefined): the Potency is 10 µM (active). Consider `Nc1[nH]c(=O)ncc1F`, for which the max response was -2.11% (inactive). As to `Nc1nc(N)nc(-c2cc(Cl)ccc2Cl)n1`, the max response is 11.2% (inactive). As to `CO[C@@]12[C@H](COC(N)=O)C3=C(C(=O)C(C)=C(N)C3=O)N1C[C@@H]1N[C@@H]12`, the max response is -9.88% (inactive). With `CNC(=O)c1cc(Oc2ccc(NC(=O)Nc3ccc(Cl)c(C(F)(F)F)c3)cc2)ccn1`, the max response was -3.89% (inactive) and 12.7% (inactive) and 20% (inactive). `NC(=O)N1c2ccccc2CC(=O)c2ccccc21`: the max response is 34.3% (inactive).

Turning to `C[C@@H]1CN(c2c(F)c(N)c3c(=O)c(C(=O)O)cn(C4CC4)c3c2F)C[C@H](C)N1`, the max response was 13.9% (inactive). Regarding `CS(=O)(=O)c1ccc([C@@H](O)[C@@H](CO)NC(=O)C(Cl)Cl)cc1`, the max response is 8.86% (inactive). Consider `CCc1c2c(nc3ccc(OC(=O)N4CCC(N5CCCCC5)CC4)cc13)-c1cc3c(c(=O)n1C2)COC(=O)[C@]3(O)CC`, for which the max response was 2.43% (inactive).

A further experiment can be described thus: qHTS profiling for inhibitors of Plasmodium falciparum (3D7) proliferation (AID 743322; call rule not given here;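 further: infected erythrocytes exposed to compound for 72 h before lysis; 100% = DMSO vehicle wells and 0% = 0.29 µM artemisinin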). As to conditions: P. falciparum 3D7 proliferation; at 28.7 µM (top of the series). The gist of the method:
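Erythrocytes infected with P. falciparum (0.3% parasitemia, 2.5% hematocrit) incubated with compounds 72 h at 37 C, 5% CO2. Lysis with saponin/Triton buffer containing SYBR Green I, overnight at room temperature in the dark; DNA fluorescence (485/535 nm) normalised to 0.29 uM artemisinin and DMSO.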
Background: Quantitative high-throughput screening tests each substance at several concentrations.
With `NC1(c2ccc(-c3nc4ccn5c(=O)[nH]nc5c4cc3-c3ccccc3)cc2)CCC1`, the remaining parasite growth % (stronger effect = lower value) was 36.9% and -1.39%. Take `COc1cc2c(Nc3ccc(Br)cc3F)ncnc2cc1OCC1CCN(C)CC1`: the remaining parasite growth % (stronger effect = lower value) was -1.51%. Consider `CC(C)C[C@H](NC(=O)[C@H](CCc1ccccc1)NC(=O)CN1CCOCC1)C(=O)N[C@@H](Cc1ccccc1)C(=O)N[C@@H](CC(C)C)C(=O)[C@@]1(C)CO1`, for which the remaining parasite growth % (stronger effect = lower value) was -0.503%. Still for that read-out and setting: then `O=C(O)c1cn(C2CC2)c2cc(N3CCNCC3)c(F)cc2c1=O`, with 95%; and `CC1=CC(=O)c2ccccc2C1=O`, with 0.179%; and `COc1ncnc(NS(=O)(=O)c2ccc(N)cc2)c1OC`, with 82.4%. The same measure, in the same setting: then `CNC(=O)c1cc(Oc2ccc(NC(=O)Nc3ccc(Cl)c(C(F)(F)F)c3)cc2)ccn1`, with 31.5% and 9.84%.

A short description of a further experiment: qHTS profiling for inhibitors of Plasmodium falciparum (DD2) proliferation (AID 743323; call rule not given here). The settings on record: lower = more inhibition; at 28.7 µM (top of the series). The gist of the method:
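SYBR Green fluorescence (ex 485, em 535 nm) of lysed cultures gives parasite DNA content; wells normalized to artemisinin (0.29 uM) and DMSO controls. Infected red cells: 0.3% parasitemia, 2.5% hematocrit, 72 h, 37 C.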
As for `NC1(c2ccc(-c3nc4ccn5c(=O)[nH]nc5c4cc3-c3ccccc3)cc2)CCC1`, the activity, percent of control was 14.1% and -0.386%. As for `COc1cc2c(Nc3ccc(Br)cc3F)ncnc2cc1OCC1CCN(C)CC1`, the activity, percent of control was found to be 3.65%. On to `CC(C)C[C@H](NC(=O)[C@H](CCc1ccccc1)NC(=O)CN1CCOCC1)C(=O)N[C@@H](Cc1ccccc1)C(=O)N[C@@H](CC(C)C)C(=O)[C@@]1(C)CO1`, for which the activity, percent of control is -1.29%. On to `O=C(O)c1cn(C2CC2)c2cc(N3CCNCC3)c(F)cc2c1=O`, for which the activity, percent of control is 90.7%. Take `CC1=CC(=O)c2ccccc2C1=O`: the activity, percent of control stood at 0.841%. As for `COc1ncnc(NS(=O)(=O)c2ccc(N)cc2)c1OC`, the activity, percent of control was 85.3%. As for `CNC(=O)c1cc(Oc2ccc(NC(=O)Nc3ccc(Cl)c(C(F)(F)F)c3)cc2)ccn1`, the activity, percent of control is 29.9% and 20%.
